Measured values as given in the supplement of paper PMC11732987, “Enantioselective OTUD7B fragment discovery through chemoproteomics screening and high-throughput optimisation” (Communications Chemistry, 2025).

Experiments:
Assay in all cases: log2 ratio of Biotin-Ahx-Ub-VS probe labelling (fragment/DMSO); higher = less target engagement (more negative = stronger competition), active = hit call of the paper (q ≤ 0.05, log2 ratio ≤ -1)
Conditions in all cases: compound concentration: 200 uM; treatment time: 3 h
USP9X = USP9X (UniProt Q93008)
Outline: (§1)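 Using Biotin-Ahx-Ub-VS at 0.5 µM final for 1 h, DUBs were labelled in HEK293T lysate (495 µg per sample) that had first been treated in triplicate with fragment at 200 µM or vehicle for 3 h. NeutrAvidin enrichment, LysC and trypsin digestion and diaPASEF LC-MS/MS followed. Spectronaut label-free quantities were global-median-normalised. Values are average log2 fragment/vehicle ratios by unpaired t-test, using proteins with ≥2 unique peptides.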

UniProt O00487 = molecular target: UniProt O00487
Outline: as §1

UniProt O00507 = molecular target: UniProt O00507
Outline: as §1

UniProt P51784 = molecular target: UniProt P51784
Outline: as §1

UniProt Q5T2D3 = molecular target: T1, UniProt Q5T2D3
T1 sequence (whole entry): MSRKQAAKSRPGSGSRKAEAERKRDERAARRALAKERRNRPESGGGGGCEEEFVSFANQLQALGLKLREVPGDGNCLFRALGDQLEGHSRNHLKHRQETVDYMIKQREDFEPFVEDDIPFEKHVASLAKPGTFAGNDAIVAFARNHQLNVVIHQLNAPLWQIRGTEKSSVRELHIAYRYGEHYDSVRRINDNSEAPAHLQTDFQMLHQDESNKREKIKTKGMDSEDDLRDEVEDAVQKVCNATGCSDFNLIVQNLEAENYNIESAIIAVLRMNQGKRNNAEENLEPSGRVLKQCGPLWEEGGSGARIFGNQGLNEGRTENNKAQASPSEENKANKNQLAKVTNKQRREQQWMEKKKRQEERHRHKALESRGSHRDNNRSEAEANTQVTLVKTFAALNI
Outline: as §1

UniProt Q8TE49 = molecular target: T2, UniProt Q8TE49
T2 sequence (whole entry): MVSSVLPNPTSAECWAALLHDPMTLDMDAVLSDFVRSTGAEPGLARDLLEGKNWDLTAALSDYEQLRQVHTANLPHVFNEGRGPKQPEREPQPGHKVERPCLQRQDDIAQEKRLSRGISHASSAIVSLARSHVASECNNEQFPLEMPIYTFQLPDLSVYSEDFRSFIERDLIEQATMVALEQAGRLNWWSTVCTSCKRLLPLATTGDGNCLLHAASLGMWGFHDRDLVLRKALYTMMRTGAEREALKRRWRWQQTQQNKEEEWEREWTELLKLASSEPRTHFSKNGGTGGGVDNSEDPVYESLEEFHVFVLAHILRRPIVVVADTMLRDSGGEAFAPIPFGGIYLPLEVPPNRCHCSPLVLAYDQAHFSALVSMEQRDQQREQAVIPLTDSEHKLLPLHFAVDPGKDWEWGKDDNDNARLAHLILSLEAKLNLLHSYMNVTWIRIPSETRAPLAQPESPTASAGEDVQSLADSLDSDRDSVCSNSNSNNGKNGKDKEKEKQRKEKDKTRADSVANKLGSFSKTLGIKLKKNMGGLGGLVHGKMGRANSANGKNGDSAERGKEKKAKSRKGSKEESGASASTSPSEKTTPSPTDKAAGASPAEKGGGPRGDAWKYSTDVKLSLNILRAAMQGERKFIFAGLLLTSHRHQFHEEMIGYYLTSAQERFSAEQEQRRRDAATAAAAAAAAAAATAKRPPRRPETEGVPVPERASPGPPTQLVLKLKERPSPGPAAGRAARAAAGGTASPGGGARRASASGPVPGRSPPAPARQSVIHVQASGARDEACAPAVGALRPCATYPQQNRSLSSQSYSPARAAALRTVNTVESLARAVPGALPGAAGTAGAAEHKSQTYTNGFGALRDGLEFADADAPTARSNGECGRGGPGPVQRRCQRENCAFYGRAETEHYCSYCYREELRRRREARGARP
Outline: as §1

UniProt Q9P2H5 = molecular target: T3, UniProt Q9P2H5
T3 sequence (whole entry): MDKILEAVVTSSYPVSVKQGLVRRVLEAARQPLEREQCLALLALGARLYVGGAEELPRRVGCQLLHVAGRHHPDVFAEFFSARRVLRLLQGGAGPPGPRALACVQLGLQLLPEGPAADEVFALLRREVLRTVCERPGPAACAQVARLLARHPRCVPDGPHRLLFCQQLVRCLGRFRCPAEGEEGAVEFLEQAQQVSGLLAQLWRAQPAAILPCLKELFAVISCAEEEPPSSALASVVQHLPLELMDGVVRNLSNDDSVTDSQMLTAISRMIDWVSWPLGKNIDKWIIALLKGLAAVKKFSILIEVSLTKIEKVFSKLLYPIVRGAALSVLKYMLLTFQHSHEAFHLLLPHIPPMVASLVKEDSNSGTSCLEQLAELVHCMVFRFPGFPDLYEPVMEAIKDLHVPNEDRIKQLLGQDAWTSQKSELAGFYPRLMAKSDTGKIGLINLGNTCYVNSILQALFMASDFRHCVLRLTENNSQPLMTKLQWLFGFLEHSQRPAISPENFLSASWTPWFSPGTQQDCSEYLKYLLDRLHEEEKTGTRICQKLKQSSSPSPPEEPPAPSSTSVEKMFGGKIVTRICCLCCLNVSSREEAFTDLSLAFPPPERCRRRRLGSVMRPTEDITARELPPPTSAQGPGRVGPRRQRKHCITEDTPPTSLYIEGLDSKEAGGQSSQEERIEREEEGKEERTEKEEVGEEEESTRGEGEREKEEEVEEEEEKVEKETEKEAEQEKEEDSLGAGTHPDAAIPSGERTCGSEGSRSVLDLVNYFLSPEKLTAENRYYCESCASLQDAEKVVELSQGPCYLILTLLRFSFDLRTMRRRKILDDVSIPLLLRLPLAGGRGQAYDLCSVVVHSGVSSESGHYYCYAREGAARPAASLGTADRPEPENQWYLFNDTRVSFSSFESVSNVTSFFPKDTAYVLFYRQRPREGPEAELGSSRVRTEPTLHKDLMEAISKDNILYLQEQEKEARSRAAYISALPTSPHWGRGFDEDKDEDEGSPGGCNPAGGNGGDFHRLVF
Outline: as §1

UniProt Q9UGI0 = molecular target: T4, UniProt Q9UGI0
T4 sequence (whole entry): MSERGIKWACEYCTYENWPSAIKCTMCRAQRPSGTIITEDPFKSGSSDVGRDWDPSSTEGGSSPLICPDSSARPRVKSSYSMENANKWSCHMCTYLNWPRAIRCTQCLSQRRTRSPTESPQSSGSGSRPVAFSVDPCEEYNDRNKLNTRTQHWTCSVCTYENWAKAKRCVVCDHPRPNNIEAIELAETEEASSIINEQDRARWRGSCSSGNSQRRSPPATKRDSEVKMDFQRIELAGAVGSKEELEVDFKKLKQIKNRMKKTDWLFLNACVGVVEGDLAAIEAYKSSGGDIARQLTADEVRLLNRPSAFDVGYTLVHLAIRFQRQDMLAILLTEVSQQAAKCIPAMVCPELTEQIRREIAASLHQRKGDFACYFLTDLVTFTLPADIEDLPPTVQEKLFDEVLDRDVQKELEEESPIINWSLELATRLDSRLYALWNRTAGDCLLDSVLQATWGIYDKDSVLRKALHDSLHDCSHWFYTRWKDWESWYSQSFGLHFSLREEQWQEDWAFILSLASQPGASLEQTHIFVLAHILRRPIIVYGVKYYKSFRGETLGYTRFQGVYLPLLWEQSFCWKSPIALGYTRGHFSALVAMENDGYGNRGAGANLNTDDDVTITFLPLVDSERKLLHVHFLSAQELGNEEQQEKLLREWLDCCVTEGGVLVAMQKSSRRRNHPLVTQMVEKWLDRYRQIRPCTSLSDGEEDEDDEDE
Outline: as §1

YOD1 = molecular target: T5, YOD1 (UniProt Q5VVQ6)
T5 sequence (whole entry): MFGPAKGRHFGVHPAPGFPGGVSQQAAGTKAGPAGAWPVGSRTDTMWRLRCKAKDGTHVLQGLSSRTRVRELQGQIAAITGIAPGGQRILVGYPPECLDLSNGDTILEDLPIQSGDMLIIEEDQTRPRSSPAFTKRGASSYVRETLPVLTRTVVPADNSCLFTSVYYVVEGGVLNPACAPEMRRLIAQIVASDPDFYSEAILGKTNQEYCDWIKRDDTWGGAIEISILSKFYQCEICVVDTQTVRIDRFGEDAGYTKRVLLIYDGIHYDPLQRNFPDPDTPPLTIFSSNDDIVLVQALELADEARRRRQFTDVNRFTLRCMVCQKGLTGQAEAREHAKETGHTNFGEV
Outline: as §1

Measured: log2 ratio of Biotin-Ahx-Ub-VS probe labelling

Chain of UniProt O00487 (O00487 whole entry): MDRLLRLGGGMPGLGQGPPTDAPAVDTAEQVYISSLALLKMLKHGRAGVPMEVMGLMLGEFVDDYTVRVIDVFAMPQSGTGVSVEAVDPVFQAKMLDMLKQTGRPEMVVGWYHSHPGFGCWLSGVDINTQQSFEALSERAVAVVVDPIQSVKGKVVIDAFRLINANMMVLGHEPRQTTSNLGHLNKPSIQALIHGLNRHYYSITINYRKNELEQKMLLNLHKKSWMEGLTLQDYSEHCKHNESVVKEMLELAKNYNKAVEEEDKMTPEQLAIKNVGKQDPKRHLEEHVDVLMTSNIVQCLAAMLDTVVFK
Chain of USP9X (Q93008 whole entry, the tested form may be a part): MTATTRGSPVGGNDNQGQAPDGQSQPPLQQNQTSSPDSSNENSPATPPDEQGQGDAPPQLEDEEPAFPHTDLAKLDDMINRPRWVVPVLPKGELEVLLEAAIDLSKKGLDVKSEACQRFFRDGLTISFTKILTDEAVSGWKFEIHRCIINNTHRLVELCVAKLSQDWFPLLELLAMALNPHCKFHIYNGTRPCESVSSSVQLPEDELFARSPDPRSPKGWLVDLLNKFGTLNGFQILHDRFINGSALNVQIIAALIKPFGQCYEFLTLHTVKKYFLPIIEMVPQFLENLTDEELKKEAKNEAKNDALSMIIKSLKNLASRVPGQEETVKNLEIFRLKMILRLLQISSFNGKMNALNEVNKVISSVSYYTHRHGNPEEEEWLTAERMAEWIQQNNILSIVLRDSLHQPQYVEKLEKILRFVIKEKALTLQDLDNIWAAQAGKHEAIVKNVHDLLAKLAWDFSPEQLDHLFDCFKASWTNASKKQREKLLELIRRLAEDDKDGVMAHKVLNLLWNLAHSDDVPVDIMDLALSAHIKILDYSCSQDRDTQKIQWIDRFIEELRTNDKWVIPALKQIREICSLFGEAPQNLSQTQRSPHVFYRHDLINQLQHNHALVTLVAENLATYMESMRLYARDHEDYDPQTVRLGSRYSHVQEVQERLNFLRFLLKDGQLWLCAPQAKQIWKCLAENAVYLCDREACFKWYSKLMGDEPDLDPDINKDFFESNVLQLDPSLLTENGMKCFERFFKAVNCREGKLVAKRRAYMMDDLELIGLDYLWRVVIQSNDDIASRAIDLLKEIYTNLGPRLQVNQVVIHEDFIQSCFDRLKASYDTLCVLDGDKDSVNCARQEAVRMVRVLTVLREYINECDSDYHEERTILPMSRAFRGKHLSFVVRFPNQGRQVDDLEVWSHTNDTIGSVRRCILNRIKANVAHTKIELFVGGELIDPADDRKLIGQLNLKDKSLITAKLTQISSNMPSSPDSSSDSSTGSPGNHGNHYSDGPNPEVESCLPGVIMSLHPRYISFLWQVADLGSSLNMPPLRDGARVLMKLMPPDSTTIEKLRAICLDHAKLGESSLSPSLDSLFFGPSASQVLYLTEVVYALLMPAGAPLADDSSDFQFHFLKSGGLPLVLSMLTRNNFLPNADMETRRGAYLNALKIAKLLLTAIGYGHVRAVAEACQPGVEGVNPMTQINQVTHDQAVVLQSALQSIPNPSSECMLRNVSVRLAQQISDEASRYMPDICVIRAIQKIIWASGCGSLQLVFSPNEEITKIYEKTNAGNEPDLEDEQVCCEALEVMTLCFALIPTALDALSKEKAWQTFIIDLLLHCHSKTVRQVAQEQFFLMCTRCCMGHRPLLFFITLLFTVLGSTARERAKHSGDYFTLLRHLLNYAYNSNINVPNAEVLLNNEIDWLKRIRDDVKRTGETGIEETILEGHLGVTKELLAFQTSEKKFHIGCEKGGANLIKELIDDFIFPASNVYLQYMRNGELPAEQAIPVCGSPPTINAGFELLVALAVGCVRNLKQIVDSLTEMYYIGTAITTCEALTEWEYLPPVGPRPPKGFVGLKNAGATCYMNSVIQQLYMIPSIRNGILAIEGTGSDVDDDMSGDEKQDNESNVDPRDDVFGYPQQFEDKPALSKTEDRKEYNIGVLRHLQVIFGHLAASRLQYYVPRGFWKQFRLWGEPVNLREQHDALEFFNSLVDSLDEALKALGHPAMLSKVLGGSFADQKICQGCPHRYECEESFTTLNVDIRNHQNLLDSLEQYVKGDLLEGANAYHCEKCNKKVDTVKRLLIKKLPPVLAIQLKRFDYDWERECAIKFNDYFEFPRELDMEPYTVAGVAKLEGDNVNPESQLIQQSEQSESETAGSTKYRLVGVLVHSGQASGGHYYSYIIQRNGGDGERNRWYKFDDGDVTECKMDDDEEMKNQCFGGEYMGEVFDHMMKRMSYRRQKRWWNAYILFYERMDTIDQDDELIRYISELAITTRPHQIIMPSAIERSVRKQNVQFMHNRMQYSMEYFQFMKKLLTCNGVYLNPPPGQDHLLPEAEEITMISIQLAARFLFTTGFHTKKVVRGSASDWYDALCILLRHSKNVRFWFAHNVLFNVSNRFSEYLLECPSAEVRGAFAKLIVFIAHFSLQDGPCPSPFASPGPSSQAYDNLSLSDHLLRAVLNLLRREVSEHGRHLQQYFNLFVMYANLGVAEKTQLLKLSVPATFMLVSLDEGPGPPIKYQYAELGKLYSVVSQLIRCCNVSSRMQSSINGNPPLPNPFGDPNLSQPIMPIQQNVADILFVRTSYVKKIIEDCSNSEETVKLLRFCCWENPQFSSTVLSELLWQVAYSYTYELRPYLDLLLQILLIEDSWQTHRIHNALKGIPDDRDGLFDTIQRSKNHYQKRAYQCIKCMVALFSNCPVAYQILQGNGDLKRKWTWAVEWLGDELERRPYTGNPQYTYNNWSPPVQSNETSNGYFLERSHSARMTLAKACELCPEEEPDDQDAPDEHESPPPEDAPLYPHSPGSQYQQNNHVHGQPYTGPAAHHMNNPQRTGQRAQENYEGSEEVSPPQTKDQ
Chain of UniProt P51784 (P51784 whole entry): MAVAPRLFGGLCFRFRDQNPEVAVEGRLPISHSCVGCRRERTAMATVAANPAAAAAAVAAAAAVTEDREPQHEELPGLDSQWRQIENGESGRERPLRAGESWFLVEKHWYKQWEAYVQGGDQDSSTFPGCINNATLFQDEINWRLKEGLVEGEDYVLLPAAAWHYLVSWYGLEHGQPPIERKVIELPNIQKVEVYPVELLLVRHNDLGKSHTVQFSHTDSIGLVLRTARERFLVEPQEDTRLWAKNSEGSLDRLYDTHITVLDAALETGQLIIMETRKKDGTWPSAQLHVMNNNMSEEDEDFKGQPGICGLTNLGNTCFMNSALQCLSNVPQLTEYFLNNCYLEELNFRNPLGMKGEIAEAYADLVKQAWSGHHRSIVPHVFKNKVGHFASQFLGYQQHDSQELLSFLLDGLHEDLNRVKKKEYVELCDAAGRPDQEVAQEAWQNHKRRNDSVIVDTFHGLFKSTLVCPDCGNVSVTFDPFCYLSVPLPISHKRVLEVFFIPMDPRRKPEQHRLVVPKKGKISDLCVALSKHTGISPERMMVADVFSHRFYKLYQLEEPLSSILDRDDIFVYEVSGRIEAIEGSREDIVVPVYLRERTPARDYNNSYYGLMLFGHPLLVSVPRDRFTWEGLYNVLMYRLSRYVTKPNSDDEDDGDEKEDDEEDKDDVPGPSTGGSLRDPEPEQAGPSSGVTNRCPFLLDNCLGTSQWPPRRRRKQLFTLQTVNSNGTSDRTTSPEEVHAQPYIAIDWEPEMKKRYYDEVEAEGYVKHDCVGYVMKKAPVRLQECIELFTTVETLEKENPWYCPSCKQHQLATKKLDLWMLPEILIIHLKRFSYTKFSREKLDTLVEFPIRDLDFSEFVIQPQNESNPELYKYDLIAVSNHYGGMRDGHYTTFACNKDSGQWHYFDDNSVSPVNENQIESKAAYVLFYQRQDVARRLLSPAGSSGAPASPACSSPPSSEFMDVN

Cl.Cn1c(CNC(=O)CCl)nc2cccnc21
inactive: USP9X -0.29 | UniProt O00487 -0.167 | UniProt O00507 -0.348 | UniProt P51784 -0.0765 | UniProt Q5T2D3 -0.354 | UniProt Q8TE49 -0.488 | UniProt Q9P2H5 -0.199 | UniProt Q9UGI0 -0.199 | YOD1 -0.334
